RORgamma inh – qHTS for inhibitors of ROR gamma transcriptional activity; Drosophila S2 Gal4-RORgamma UAS-luciferase reporter, 20 h; Potency, µM (doses to about 53.6 µM), actives largely listed as inhibitors; Nuclear receptor ROR-gamma (Mus musculus), P51450; hit rate 5.4% among 310,000; further: nearly all actives have a fitted effect of over 60% in size
Target sequence (P51450 whole entry, looked up, the tested form may be a part): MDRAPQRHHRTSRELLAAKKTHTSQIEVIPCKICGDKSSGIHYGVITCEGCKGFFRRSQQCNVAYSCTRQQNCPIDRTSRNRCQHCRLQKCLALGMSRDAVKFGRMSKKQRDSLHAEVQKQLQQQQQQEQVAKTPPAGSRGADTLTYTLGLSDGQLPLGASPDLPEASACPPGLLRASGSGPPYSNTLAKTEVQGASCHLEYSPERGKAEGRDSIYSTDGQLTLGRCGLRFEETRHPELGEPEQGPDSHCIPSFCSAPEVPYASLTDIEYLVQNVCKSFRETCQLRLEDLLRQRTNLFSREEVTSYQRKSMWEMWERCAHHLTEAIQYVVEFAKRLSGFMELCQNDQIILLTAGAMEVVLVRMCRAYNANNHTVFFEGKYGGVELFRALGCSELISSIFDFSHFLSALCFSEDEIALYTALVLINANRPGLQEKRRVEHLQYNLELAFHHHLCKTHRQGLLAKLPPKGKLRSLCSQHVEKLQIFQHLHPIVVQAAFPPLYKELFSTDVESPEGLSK
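A Gal4/UAS one-hybrid system in insect cells: metallothionein-promoter Gal4–ROR gamma fusion plus Photinus luciferase reporter. Copper sulfate 700 uM final, 20 hr ambient incubation, luminescent detection after 10 min with reagent.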
Gal4-VP16 FLuc – VP16 counterscreen qHTS for inhibitors of ROR gamma transcriptional activity | hit rate 3.5% among 310,000 | Drosophila S2 Gal4-VP16 UAS-luciferase, luminescence, 20 h | Potency, µM (doses to about 53.6 µM), usual class: inhibitors | AID 2546, 2010;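 further: Gal4-VP16 expression switched on by copper sulfate through the metallothionein promoter; nearly all actives have a fitted effect of over 50% in size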
SW480 rerep – A quantitative high throughput screen for small molecules that induce DNA re-replication in SW480 colon adenocarcinoma cells. SW480 DNA re-replication, Hoechst DNA content imaging, 48 h. Potency, µM (titrated, usually from 46.1 µM), most hits filed as activators. hit rate 1.8% among 340,000; further: nearly all actives have a fitted effect of over 55% in size
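SW480 cells exposed to compounds for 48 hr at 37 C, 5% CO2, then Hoechst-stained 40 min. Nuclear DNA content imaged by fluorescence scanning (405 nm excitation, 500-530 nm emission); re-replication scored as increased high-intensity nuclei.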
IL1B secr inh – qHTS for Inhibitors of Inflammasome Signaling: IL-1-beta AlphaLISA Primary Screen | AID 743279, 2014 | hit rate 4.7% among 360,000 | THP-1 LPS/ATP IL-1B secretion, AlphaLISA, 16 h; active compounds read low | activity change, % at 57.5 µM; in the data active means activity change below about -50%; inconclusive means mostly about -30% to -49%
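Secreted IL-1B measured by AlphaLISA bead assay after 16 h compound exposure of THP-1 cells; compounds (final up to 57.5 uM) added 1 h before LPS (250 ng/mL) and ATP (1.25 mM) stimulation; lower signal means less secretion.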
MCF10A rerep – A quantitative high throughput screen for small molecules that induce DNA re-replication in MCF 10a normal breast cells; MCF 10A DNA re-replication, Hoechst nuclear intensity, 48 h; Potency, µM (doses to about 46.1 µM), most hits filed as activators; hit rate 2.9% among 350,000; further: nearly all actives have a fitted effect of over 50% in size
A number is an active result; i = inactive; ? = inconclusive; nt = not tested or not shown; [ ] = remark or other dose. Sampled rows, rich in hits. Any-hit rate of the full collection: about 11%. Unless noted, the call rests on the fitted dose curve; in most records, active means well fitted curve in the direction sought with a large enough effect; inconclusive means small, poorly fitted or top-dose-only effect, or another doubt; inactive means no such curve, though single readings can be large; an effect the other way counts as inactive or inconclusive.

SMILES | RORgamma inh | Gal4-VP16 FLuc | SW480 rerep | IL1B secr inh | MCF10A rerep
CCOC(=O)CSc1nc2sc3c(c2c(=O)n1-c1ccccc1)CCN(C(C)C)C3 | i | i | i | i | i
Brc1ccc(OCCCCCN2CCOCC2)cc1 | i | i | i | -59 | ?
Cc1ccn2c(-c3csc(NCc4ccco4)n3)c(C)nc2c1 | 13µM | ? | i | i | i
O=C(CC1S/C(=N/N=C/c2cccs2)NC1=O)Nc1ccccc1F (configuration not stated) | 8.9µM | i | ? | i | i
Cc1ccc(S(=O)(=O)N2[C@@H](c3ccc(Br)cc3)C(C(=O)O)=C[C@H]2C(C)(C)C)cc1 | nt | nt | i[9.22 µM] | i | i
Cc1cc2nc(C3CCCCC3)c(Cc3ccccc3)n2c(C)c1Br | nt | nt | nt | i | nt
COc1ccc2oc(-c3ccc(NC(=O)c4ccc(N5CCOCC5)c([N+](=O)[O-])c4)cc3)nc2c1 | i | i | i | i | ?
CC(=O)O/N=C/c1c(N2CCOCC2)n(C)c2ccccc12 | 6.31µM | 11.2µM | 1.84µM | i | i
C[C@]12C(=O)N(c3ccc(Cl)cc3)C(=O)N1[C@@H]1c3ccccc3OC[C@@H]1[C@H]2c1ccccc1 | nt | nt | ? | i | ?
CN(Cc1ccccc1)c1nccn2ccnc12 | nt | nt | nt | i | nt
CN(N)c1nc(C(F)(F)F)nc2ccccc12 | i | i | i | i | i
O=C(CN(Cc1cccs1)C(=O)CSc1nnc(COc2ccccc2)o1)NC1CCCC1 | i | i | ? | i | 10µM
CNC(=O)/C(C#N)=C/c1c(N2CCN(c3ccc(OC)cc3)CC2)nc2c(C)cccn2c1=O | i | i | i | ? | 21µM
N#CC(=Nc1cccc(F)c1)C1=C(O)c2ccccc2C1=O | nt | nt | nt | i | nt
Cc1ccccc1NS(=O)(=O)c1ccc2[nH]cc(C(=O)N(C)Cc3ccco3)c(=O)c2c1 | i | i | i | i | i
COc1cc(/C=N/N=C2/NC(=O)C(Cc3ccc(F)cc3)S2)ccc1O (configuration not stated) | 12.6µM | ? | ? | i | ?
COc1ccc([C@H]2CC(=O)C=C(c3ccc(NC(C)=O)cc3)C2)cc1OC | nt | nt | i | ? | i
O=C(Nc1cccc(S(=O)(=O)N2CCCCCC2)c1)c1ccc(Cl)nc1 | nt | nt | i | ? | i
CC(C)(C)c1ccc(-n2ncc3c2CCCC3NC(=O)CCN2CCCC2=O)cc1 (configuration not stated) | 3.55µM | 0.891µM | i | i | i
O=S(=O)(c1ccccc1)N(CC(O)Cn1c2ccccc2c2ccccc21)c1ccccc1 (configuration not stated) | i | i | ? | -52.5 | ?
Fc1ccc(C2c3[nH]c4ccccc4c3CCN2Cc2cccn2-c2ncccn2)cc1 (configuration not stated) | i | i | i | -51 | ?
Cc1ccc(-c2cc(C(=O)Nc3ccc(S(=O)(=O)Nc4cc(C)on4)cc3)c3ccccc3n2)c(C)c1 | ? | i | i | i | ?
COc1ccc(C(=O)NC(=S)Nc2cccc(NC(=O)c3ccco3)c2)cc1[N+](=O)[O-] | 10µM | ? | i | i | i
CCn1c(-c2ccc(C)cc2)n[nH]c1=S | 8.9µM | 11µM | i | i | i
COc1ccc(-c2csc(NCc3ccco3)n2)cc1C | ? | i | i | -52 | i
SMILES | RORgamma inh | Gal4-VP16 FLuc | SW480 rerep | IL1B secr inh | MCF10A rerep
Cc1ccc2nc(NS(=O)(=O)c3cn(C)nc3C)sc2c1 | 14.1µM | 11.2µM | i | i | i
O=C(NCC(c1ccc(F)cc1)N1CCOCC1)c1cc(F)c(F)c(F)c1F (configuration not stated) | i | i | i | -94.5 | i
Cc1ccccc1OCC(=O)Nc1cccc(C(=O)O)c1 | 2.5µM | 6.3µM | i | i | i
Cc1ccc([N+](=O)[O-])c(OCCN2CCC(Cc3ccccc3)CC2)c1 | i | i | i | -98.6 | ?
CC1Cc2cc(S(=O)(=O)N3CCC(C(=O)N4CCCCC4)CC3)ccc2N1C(=O)C1CC1 (configuration not stated) | i | i | i | i | i
Cc1cccc(-c2nn(C(=S)Nc3ccccc3)cc2-c2ccnc3ccccc23)n1 | ? | i | nt | nt | nt
O=C1c2oc3ccc(F)cc3c(=O)c2C(c2cccc(O)c2)N1CCCN1CCOCC1 (configuration not stated) | i | i | i | i | i
O=C1NC(=Nc2ccccc2)SC1Cc1cccc(Cl)c1Cl (configuration not stated) | ? | ? | i | i | i
CCCOC(=O)c1ccc(Oc2cn[nH]c2-c2ccc(OC)cc2O)cc1 | 10µM | 22µM | ? | i | ?
CC(C)CCNC(=S)Nc1ccccn1 | 0.56µM | 4µM | i | i | i
O=C(C(=O)N1CCN(c2cccc(Cl)c2)CC1)N1CCCCC1 | i | i | i | i | i
Cc1cccnc1Nc1nc(-c2ccc(O)cc2)cs1 | i | ? | i | ? | i
O=C(O)c1cn(-c2ccccc2)nc1-c1cccnc1 | i | i | i | i | i
CCn1c2ccc(C)cc2c2n[nH]c(=S)nc21 | i[1.91 µM] | 3.2µM | i | i | i
COc1ccc(/C=N/Nc2ccccn2)cc1OC | ? | ? | ? | i | i
CN(CC(=O)Nc1ccc(S(=O)(=O)N2CCCC2)cc1)Cc1ccc(Cl)cc1 | i | i | nt | i | ?
CCc1ccc(C(=O)NNC(=O)CN2C(=O)NC(CC)(c3ccccc3)C2=O)cc1 (configuration not stated) | nt | nt | i | i | i
Cc1ccc([N+](=O)[O-])c(-c2n[nH]c(=S)n2-c2cccc(Cl)c2)c1 | ? | i | i | i | i
Cc1ccc(C(=O)NC(C#N)=C(Cl)Cl)cc1 | 8.91µM | 10µM | ? | -103.1 | 9.2µM
OC(c1ccccc1)(c1ccccc1)C1CCN(CCCOc2ccc3c(c2)CCCC3)CC1 | nt | nt | nt | -115 | nt
Cc1nnc(NC(=O)c2ccc3ccccc3n2)s1 | 2.8µM | 7.1µM | i | i | i
Cn1c(SCc2ccccc2Cl)nc2ccccc21 | ? | i | i | i | ?
CC(=O)c1cccc(NC(=S)NCCc2ccc(F)cc2)c1 | ? | i | i | i | i
COc1ccc(NC(=S)N(Cc2ccccn2)Cc2ccccc2Cl)cc1 | 5.6µM | i[10 µM] | i | i | i
COc1ccc2c(c1)O[C@@H](c1ccc3c(c1)OCO3)[C@H](OC(=O)NS(=O)(=O)c1ccc(F)cc1)C2=O | i | i | nt | nt | nt
NNc1nnc2c3cc(F)ccc3n(CCc3ccccc3)c2n1 | ? | i | 4.1µM | i | ?
O=C(CN(c1cccc(Br)c1)S(=O)(=O)c1ccccc1)N/N=C/c1cc([N+](=O)[O-])ccc1O | nt | nt | ? | i | ?
